Activity calls are given as the source filed them.
Tests used:
Albumin (Bos taurus) = Albumin (Bos taurus) (UniProt P02769); assay: compounds binding labelled BSA control protein – biochemical, small-molecule microarray, Alexa647 label, 635/667 nm fluorescence, artefact control for SMM control protein annotation, profiling panel (AID 1118); settings: BSA-A647 binding, fluorescence 635 nm, higher = more signal;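 note: score merges 667 nm emission intensity and signal-to-noise per printed compound spot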
[1] = probe aXIP binding to arrayed compounds – biochemical, NeuroSMM set, 635/667 nm fluorescence, primary screen (AID 1119); settings: small-molecule microarray, higher = more signal, called active from +8 up or from −8 down;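 note: probe is the protein aXip251-270 applied at 1 µg/mL to compound-printed slides; binding of probe to printed compounds measured as 667 nm fluorescence plus signal to noise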
[2] = probe aNOTCH3 binding on compound microarray – biochemical, small-molecule microarray, 635/667 nm fluorescence, primary screen (AID 1120); settings: higher = more signal;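 note: probe is a biotin-tagged antibody raised against NOTCH3 rather than NOTCH3 protein; score merges spot fluorescence near 667 nm with spot signal to noise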
[3] = probe aNOTCH2 binding on compound microarray – biochemical, small-molecule microarray, 635/667 nm fluorescence, primary screen (AID 1121); settings: higher = more signal;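 note: score merges feature fluorescence read at 667 nm with its signal to noise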
[4] = biological target: Carbonic anhydrase 2 (Homo sapiens) (UniProt P00918); assay: compounds binding carbonic anhydrase 2 – biochemical, small-molecule microarray, Alexa647-labelled CAII, profiling panel (AID 1122); settings: CAII-A647 binding fluorescence, higher = more signal
[5] = COS7 lysate on small-molecule microarray, probe aHis, 635 nm (AID 1123); settings: COS7 cell lysate, fluorescence, higher = more signal;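 note: z-score combines 667nm fluorescence intensity with signal-to-noise per printed compound spot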
[6] = probe aLAP1 signal on lysate-treated microarray – cell lysate, small-molecule microarray, COS7 lysate, primary screen (AID 1124); settings: probe aLAP1, fluorescence, higher = more signal;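 note: lysate comes from COS7 cells expressing LAP1 and is applied at 0.3 µg/mL; score merges spot fluorescence near 667 nm with signal-to-noise over triplicate slides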
Sam68 (KHDRBS1) = assay: compounds binding KHDRBS1 protein – biochemical, small-molecule microarray, 635 nm fluorescence, primary screen (AID 1125); settings: higher = more signal;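 note: score merges 667 nm channel intensity with signal to noise over triplicate slides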
[7] = system: Chordin-like protein 2 (CHRDL2); assay: compounds binding chordin-like 2 – biochemical, small-molecule microarray, 635 nm fluorescence, primary screen (AID 1126); settings: fluorescence 635 nm, higher = more signal;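 note: printed compound slides probed with Chrdl2 protein at 4 µg/mL for 1 h at 4 C; score merges 667 nm emission intensity with signal to noise over three replicate slides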
[8] = biological target: Concanavalin-A (Canavalia ensiformis) (UniProt P02866); assay: compounds binding concanavalin A lectin – biochemical, small-molecule microarray, Alexa647 label, 635 nm, artefact control for SMM control protein annotation, primary screen (AID 1127); settings: ConA-A647 binding fluorescence, higher = more signal;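 note: z combines 667 nm emission intensity with signal-to-noise across three replicate slides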
[9] = compounds binding Alexa647 anti-His antibody – biochemical, small-molecule microarray, 635 nm fluorescence, artefact control for SMM control protein annotation, primary screen (AID 1128); settings: higher = more signal;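 note: score merges feature fluorescence with signal-to-noise for each printed compound spot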
[10] = system: Human papillomavirus type 1a E7 protein (residues 1-88); assay: HPV1a E7 small-molecule binders, primary screen, biochemical, small-molecule microarray, residues 1-88, 635 nm (AID 1129); settings: small-molecule microarray binding, fluorescence 635 nm; higher = more signal
[11] = biological target: Focal adhesion kinase 1 (Homo sapiens) (UniProt Q05397); assay: PTK2 protein binding on printed compound slides – biochemical, small-molecule microarray, 635/667 nm fluorescence, BSA, DTT, primary screen (AID 1130); settings: 635 nm fluorescence, higher = more signal;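 note: composite of spot emission at 667 nm and signal to noise over triplicate slides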
[12] = system: Fibrinogen (Alexa647-labelled); assay: Alexa647-fibrinogen binding to printed small molecules – biochemical, small-molecule microarray, 635/667 nm fluorescence, artefact control for SMM control-protein annotation, profiling panel (AID 1131); settings: fibrinogen-A647 binding fluorescence, higher = more signal;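 note: z-score merges 667 nm fluorescence with per-spot signal-to-noise over triplicate slides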
[13] = biological target: Follistatin (Homo sapiens) (UniProt P19883); assay: FST protein binding to printed compounds – biochemical, small-molecule microarray, 635/667 nm fluorescence, primary screen (AID 1132); settings: 635 nm fluorescence, higher = more signal
[14] = biological target: Fibroblast growth factor 2 (Homo sapiens) (UniProt P09038); assay: basic fibroblast growth factor binding to printed compounds – biochemical, small-molecule microarray, 635/667 nm fluorescence, primary screen (AID 1133); settings: FGF2, fluorescence 635/667, higher = more signal
[15] = JC-1 mitochondrial potential readout, lung cancer cells – cell-based, A549, JC-1 fluorescence, basal, 24 h, 100 nL, profiling panel (AID 1138); settings: higher = more signal;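 note: A549 lung adenocarcinoma cells under basal conditions with no added stimulus; test concentration not given here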
Lefty1 = Lefty1 protein binding to printed compounds – biochemical, small-molecule microarray, 635/667 nm fluorescence, primary screen (AID 1139); settings: fluorescence 635/667, higher = more signal
[16] = system: wheat germ agglutinin (Triticum aestivum), Alexa647-labelled; assay: Alexa647-WGA lectin binding to printed small molecules – biochemical, small-molecule microarray, 635/667 nm fluorescence, artefact control for SMM control-protein annotation, profiling panel (AID 1140); settings: WGA-A647 binding, 635 nm fluorescence, higher = more signal;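 note: score merges 667 nm feature emission with signal to noise over triplicate slides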
[17] = biological target: Luciferin 4-monooxygenase (Photinus pyralis) (UniProt P08659); assay: inhibition of purified Photinus pyralis luciferase – biochemical, luminescence, purified enzyme, 2006 set, primary screen (AID 1141); settings: purified firefly luciferase, SteadyGlo luminescence, 30 min; higher = more signal, called active from +8 up or from −8 down;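 note: cell-free assay with purified firefly luciferase at 100 ng per well in PBS; test concentration not given here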
Sequence of Luciferin 4-monooxygenase (Photinus pyralis) (P08659 whole entry, looked up): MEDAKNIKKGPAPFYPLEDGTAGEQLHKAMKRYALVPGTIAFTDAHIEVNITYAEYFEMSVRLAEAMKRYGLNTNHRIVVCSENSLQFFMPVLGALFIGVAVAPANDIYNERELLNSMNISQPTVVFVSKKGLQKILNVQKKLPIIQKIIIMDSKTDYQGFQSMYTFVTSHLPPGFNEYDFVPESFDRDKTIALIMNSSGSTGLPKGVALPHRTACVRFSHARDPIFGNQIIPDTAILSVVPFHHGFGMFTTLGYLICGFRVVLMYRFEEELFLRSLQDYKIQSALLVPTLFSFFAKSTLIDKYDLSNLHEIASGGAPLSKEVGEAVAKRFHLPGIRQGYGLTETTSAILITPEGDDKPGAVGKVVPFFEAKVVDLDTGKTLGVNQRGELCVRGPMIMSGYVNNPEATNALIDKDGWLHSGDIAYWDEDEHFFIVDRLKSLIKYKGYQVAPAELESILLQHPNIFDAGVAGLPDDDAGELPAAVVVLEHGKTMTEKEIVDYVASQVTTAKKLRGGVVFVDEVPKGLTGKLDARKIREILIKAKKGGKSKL

Sequence of Albumin (Bos taurus) (P02769 whole entry, looked up): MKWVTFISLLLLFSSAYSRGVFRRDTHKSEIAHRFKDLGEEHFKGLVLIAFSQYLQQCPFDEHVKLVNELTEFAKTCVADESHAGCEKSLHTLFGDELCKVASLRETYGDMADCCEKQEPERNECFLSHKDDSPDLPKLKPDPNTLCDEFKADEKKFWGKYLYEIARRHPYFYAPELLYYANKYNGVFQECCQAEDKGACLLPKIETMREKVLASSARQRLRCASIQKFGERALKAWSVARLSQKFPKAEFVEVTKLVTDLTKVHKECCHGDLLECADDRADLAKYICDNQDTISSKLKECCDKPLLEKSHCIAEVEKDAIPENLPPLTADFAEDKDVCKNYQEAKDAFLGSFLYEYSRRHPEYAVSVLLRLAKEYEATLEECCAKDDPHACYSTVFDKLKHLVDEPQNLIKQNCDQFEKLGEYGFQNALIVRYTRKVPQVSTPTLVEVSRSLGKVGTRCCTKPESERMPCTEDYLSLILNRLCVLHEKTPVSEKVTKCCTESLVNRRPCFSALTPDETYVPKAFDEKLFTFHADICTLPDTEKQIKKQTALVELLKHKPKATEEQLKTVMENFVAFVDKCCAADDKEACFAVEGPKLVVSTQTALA
Sequence of Fibroblast growth factor 2 (Homo sapiens) (P09038 whole entry, looked up): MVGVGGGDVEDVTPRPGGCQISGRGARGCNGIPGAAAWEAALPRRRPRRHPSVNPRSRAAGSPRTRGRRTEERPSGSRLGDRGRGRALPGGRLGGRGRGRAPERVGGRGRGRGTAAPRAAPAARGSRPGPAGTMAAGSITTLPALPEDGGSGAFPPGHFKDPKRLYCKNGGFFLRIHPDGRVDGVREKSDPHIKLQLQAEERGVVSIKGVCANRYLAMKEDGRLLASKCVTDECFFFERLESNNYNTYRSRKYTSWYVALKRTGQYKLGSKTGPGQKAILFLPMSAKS
Sequence of Follistatin (Homo sapiens) (P19883 whole entry, looked up): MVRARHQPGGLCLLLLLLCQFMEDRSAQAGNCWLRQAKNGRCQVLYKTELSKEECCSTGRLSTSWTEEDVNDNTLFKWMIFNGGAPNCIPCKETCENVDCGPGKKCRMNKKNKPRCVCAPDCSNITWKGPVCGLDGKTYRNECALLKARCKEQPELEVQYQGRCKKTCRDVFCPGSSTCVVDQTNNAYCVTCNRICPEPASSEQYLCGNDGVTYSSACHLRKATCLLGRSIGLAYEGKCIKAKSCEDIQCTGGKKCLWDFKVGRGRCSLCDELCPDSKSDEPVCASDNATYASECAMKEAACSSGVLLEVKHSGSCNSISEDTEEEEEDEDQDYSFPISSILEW
Sequence of Focal adhesion kinase 1 (Homo sapiens) (Q05397 whole entry, looked up): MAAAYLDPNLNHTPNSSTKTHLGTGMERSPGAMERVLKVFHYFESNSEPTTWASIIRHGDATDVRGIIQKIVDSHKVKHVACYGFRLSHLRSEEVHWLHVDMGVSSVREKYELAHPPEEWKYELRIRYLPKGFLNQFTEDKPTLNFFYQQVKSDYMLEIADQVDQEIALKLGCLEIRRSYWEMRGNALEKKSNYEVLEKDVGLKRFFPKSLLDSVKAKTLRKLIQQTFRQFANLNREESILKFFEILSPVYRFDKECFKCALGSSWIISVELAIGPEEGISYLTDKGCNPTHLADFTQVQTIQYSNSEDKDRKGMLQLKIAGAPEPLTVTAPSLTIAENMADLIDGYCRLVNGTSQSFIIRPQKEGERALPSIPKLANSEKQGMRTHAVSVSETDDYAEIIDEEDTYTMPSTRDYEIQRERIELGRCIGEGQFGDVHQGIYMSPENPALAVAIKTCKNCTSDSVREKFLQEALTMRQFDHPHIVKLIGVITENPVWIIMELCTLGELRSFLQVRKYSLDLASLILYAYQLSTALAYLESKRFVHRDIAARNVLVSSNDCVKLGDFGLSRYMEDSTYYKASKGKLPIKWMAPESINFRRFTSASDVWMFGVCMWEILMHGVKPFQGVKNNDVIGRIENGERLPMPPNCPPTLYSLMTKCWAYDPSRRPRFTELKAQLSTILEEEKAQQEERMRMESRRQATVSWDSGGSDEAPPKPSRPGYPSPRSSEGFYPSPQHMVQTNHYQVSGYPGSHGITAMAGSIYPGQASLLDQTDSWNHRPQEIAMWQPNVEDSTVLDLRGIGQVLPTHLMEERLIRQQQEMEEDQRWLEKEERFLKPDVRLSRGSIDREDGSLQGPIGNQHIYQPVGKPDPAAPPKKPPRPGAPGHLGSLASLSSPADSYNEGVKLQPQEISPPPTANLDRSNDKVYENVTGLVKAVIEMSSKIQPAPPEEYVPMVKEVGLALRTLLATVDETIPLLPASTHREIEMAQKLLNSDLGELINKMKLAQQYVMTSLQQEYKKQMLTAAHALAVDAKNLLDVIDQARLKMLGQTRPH
Sequence of Concanavalin-A (Canavalia ensiformis) (P02866 whole entry, looked up): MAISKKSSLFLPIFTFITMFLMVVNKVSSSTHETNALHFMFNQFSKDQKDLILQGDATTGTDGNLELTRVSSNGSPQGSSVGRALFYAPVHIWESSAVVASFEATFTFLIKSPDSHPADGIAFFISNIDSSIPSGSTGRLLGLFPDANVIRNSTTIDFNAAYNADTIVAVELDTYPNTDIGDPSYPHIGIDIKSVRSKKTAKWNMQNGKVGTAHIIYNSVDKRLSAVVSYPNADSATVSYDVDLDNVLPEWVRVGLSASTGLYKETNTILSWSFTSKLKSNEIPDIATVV

Structure (SMILES) | composite z-score (Albumin (Bos taurus)) | composite Z-score [1] | composite z-score [2] | composite z-score [3] | composite z-score [4] | composite z-score [5] | composite z-score [6] | composite z-score (Sam68 (KHDRBS1)) | composite z-score [7] | composite z-score [8] | composite z-score [9] | composite z-score [10] | composite z-score [11] | composite z-score [12] | composite z-score [13] | composite z-score [14] | z-score [15] | composite z-score (Lefty1) | composite z-score [16] | z-score [17]
COCCOC(=O)N1C(=O)[C@@]2(c3cc(C#CC4=CCCCC4)ccc31)[C@H](c1ccc(OCCO)cc1)N1[C@H](c3ccccc3)[C@H](c3ccccc3)OC(=O)[C@H]1[C@@H]2C(=O)N1CCCCCCC1 | 0.263 | 2 (inactive) | 0.809 | 0.0784 | 0.623 | 2.41 | 0.903 | 1.3 | 0.91 | 1.11 | 1.11 | 0.929 | 0.267 | 0.818 | 1.41 | 1.42 | -0.744 | 1.21 | 0.743 | -2.78 (inactive)
COC(=O)C(CC#Cc1ccc2c(c1)[C@]1(C(=O)N2)[C@H](c2ccc(O)cc2)N2[C@H](c3ccccc3)[C@H](c3ccccc3)OC(=O)[C@H]2[C@@H]1C(=O)N1CCc2cc(OC)c(OC)cc2C1)C(=O)OC | -0.1 | 0.33 (inactive) | 0.0032 | -0.125 | 0.366 | 1.72 | 1.05 | 1.32 | 0.64 | 1.12 | 1.54 | 0.953 | -0.0453 | 0.742 | 1.36 | 1.17 | -0.654 | 1.54 | 0.384 | -0.0494 (inactive)
CCC[C@@H]1C=C(C(=O)OCC)[C@H](c2ccccc2)N1S(=O)(=O)c1ccc(C)cc1 | 0.854 | 0.142 (inactive) | 0.341 | 0.273 | 0.214 | -0.0844 | 1.29 | 1.3 | 0.0538 | 1.11 | 0.796 | 1.14 | 0.898 | 0.979 | 0.947 | 0.538 | 2.03 | 0.565 | 1.2 | 1.41 (inactive)
CC(C)C(=C=CC[C@@H](O)c1ccccc1OCCO)C[C@@H](O)c1cc(Cl)cc(Cl)c1O | 0.77 | -0.235 (inactive) | 0.156 | -0.147 | 0.68 | 1.76 | 0.632 | 1.26 | 0.784 | 0.612 | 1.46 | 1.23 | -0.14 | 0.88 | 1.38 | 0.964 | -1.35 | 1.58 | 0.54 | -1 (inactive)
CC1(C)OC[C@@]23C=C(Br)[C@@H](C[C@H]12)[C@@]1(CO1)C3=O | -0.172 | 0.0315 (inactive) | 0.0824 | -0.189 | -0.0169 | -0.0842 | -0.0515 | 0.107 | 0.467 | 0.262 | 0.424 | 0.62 | 0.139 | 0.149 | 0.369 | 0.122 | 0.582 | 0.439 | 0.0477 | -0.0228 (inactive)
COCCCNC(=O)[C@@H]1c2ccccc2C(=O)N(C2CCCCC2)[C@H]1c1ccc(CO)cc1 | -0.527 | -1.17 (inactive) | -0.27 | -0.106 | 0.471 | 1.08 | 0.0117 | -0.724 | -1.23 | -0.247 | 3.06 | -0.668 | 0.183 | -0.927 | -0.388 | -0.658 | 0.705 | -1.19 | -0.365 | -0.0838 (inactive)
CC(C)=CCN(C(=O)C#Cc1ccccc1)[C@H](CO)c1ccccc1 | -0.105 | -0.0102 (inactive) | 0.0259 | -0.0883 | -0.0216 | 0.506 | 0.0602 | 0.798 | 0.902 | 0.101 | 0.326 | 0.419 | -0.0317 | 0.237 | 0.653 | 0.766 | -0.842 | 0.743 | 0.146 | 0.265 (inactive)
CCc1cccc(NC(=O)O[C@H]2[C@H](OC(=O)Nc3ccc4c(c3)OCO4)[C@H](OC(=O)Nc3ccc4c(c3)OCO4)[C@@H](OC)O[C@@H]2CO)c1 | 0.208 | 1.31 (inactive) | 0.337 | 0.817 | 0.486 | 2.46 | -0.0378 | 1.29 | -0.0095 | 1.14 | 2.14 | 1.24 | -0.164 | 0.97 | 0.987 | 0.0183 | -0.308 | 0.478 | 0.815 | -10.5 (active)
CCOC(=O)C1=C(C(=O)OCC)N(S(=O)(=O)CC[Si](C)(C)C)[C@H](c2ccccc2)CC1 | 0.565 | -0.463 (inactive) | 0.112 | -0.075 | 0.443 | 0.727 | -0.102 | 1.3 | -0.0267 | 1.14 | 0.171 | 1.17 | -0.069 | 0.837 | 0.761 | -0.0502 | 2.54 | 0.566 | 1.1 | 1.01 (inactive)
[N-]=[N+]=NCc1ccccc1C[C@@]1(C(=O)O)N=C(c2ccc(OCCCO)cc2)O[C@@H]1c1ccccc1CN=[N+]=[N-] | 0.516 | 0.259 (inactive) | 0.244 | -0.0716 | 0.573 | 0.0091 | 0.0036 | 1.31 | -0.0541 | 1.11 | 0.705 | 1.17 | -0.0333 | 0.989 | 1.02 | 0.679 | -0.253 | 0.594 | 0.51 | -0.593 (inactive)
COCCOC(=O)N1C(=O)[C@@]2(c3cc(C#CC4(O)CCCCCC4)ccc31)[C@H](c1ccc(OCCO)cc1)N1[C@H](c3ccccc3)[C@H](c3ccccc3)OC(=O)[C@H]1[C@@H]2C(=O)N1CCCCCCC1 | 0.571 | 1.12 (inactive) | 1.14 | 0.0899 | 0.357 | 2.47 | 1.02 | 1.31 | 0.744 | 1.15 | 0.459 | 1.21 | 0.175 | 0.95 | 1.39 | 1.47 | -1.31 | 1.16 | 1.32 | -1.34 (inactive)

Reference: PubChem BioAssay
